Structures can show the parent of a compound that is named as a salt. Among all 1,300 compounds or so, about 40 (3%) showed activity. Shown is part of a subset that was picked to be rich in actives. A number with no mark means an inactive call.
Test system: Plasmodium falciparum NF54/iGP1_RE9H ulg8 stage V gametocytes
Experiment: gametocyte viability (luciferase signal relative to DMSO control) (% of DMSO control); higher = less gametocytocidal activity, active = 50 or less
Conditions: exposure time: 72 h
Method in brief: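 NF54/iGP1_RE9Hulg8 stage V gametocytes (day 12; ~2.5% gametocytemia, 3% hematocrit) were incubated with compounds at 10 µM or 1 µM final, in one well each, for 72 h at 37 °C in medium with 0.5% Albumax II. Luminescence after D-luciferin addition was read on an IVIS Lumina II. Viability refers to the mean of plate DMSO vehicle wells.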

Compound | gametocyte viability (concentration: 1 µM) | gametocyte viability (concentration: 10 µM)
c1coc(CNc2ncnc3nc[nH]c23)c1 [6-Furfurylaminopurine] | 86.5 | 75.6
C[C@H](CCC(=O)O)[C@H]1CC[C@H]2[C@@H]3C(=O)C[C@@H]4CC(=O)CC[C@]4(C)[C@H]3CC(=O)[C@]12C [Dehydrocholic acid] | 95.4 | 93.6
CC(N)CCCC(C)(C)O (stereo not drawn) [Heptaminol hydrochloride] | 82.3 | 84.6
CC(C)CN(C[C@@H](O)[C@H](Cc1ccccc1)NC(=O)O[C@H]1CO[C@H]2OCC[C@H]21)S(=O)(=O)c1ccc(N)cc1 [Darunavir] | 82.6 | 81.5
CC1=C(/C=C/C(C)=C/C=C/C(C)=C/C(=O)O)C(C)(C)CCC1 [Retinoic acid] | 82.1 | 64
OCCN1CCN(CCCN2c3ccccc3Sc3ccc(C(F)(F)F)cc32)CC1 [Fluphenazine dihydrochloride] | 89.1 | 68.1
C=C1c2c(Cl)ccc(O)c2C(O)=C2C(=O)[C@]3(O)C(O)=C(C(N)=O)C(=O)[C@@H](N(C)C)[C@@H]3[C@@H](O)[C@H]12.O=C(O)c1cc(S(=O)(=O)O)ccc1O [Meclocycline sulfosalicylate] | 80.9 | 83.5
Clc1ccc(Nc2nnc(Cc3ccncc3)c3ccccc23)cc1 [Vatalanib] | 89.2 | 69.1
CCCC1C(=O)N2C(N(C)C)=Nc3ccc(C)cc3N2C1=O (stereo not drawn) [Azapropazone] | 89.5 | 87.5
CC(=O)c1ccc2c(c1)N(CCCN1CCC(CCO)CC1)c1ccccc1S2 [Piperacetazine] | 79.4 | 80.8
Cc1cc(C(C)(C)CC(C)(C)C)ccc1OCCOCC[N+](C)(C)Cc1ccccc1 [Methyl benzethonium chloride] | 88.6 | 6.6 (active)
COc1ccc2[nH]cc(CCNC(C)=O)c2c1 [Melatonin] | 80.2 | 85.4
CC(C)(C)NC(=O)[C@@H]1C[C@@H]2CCCC[C@@H]2CN1C[C@@H](O)[C@H](Cc1ccccc1)NC(=O)[C@H](CC(N)=O)NC(=O)c1ccc2ccccc2n1 [Saquinavir mesylate] | 82.4 | 78.9
CCOC(=O)C1=C(COCCN)NC(C)=C(C(=O)OC)C1c1ccccc1Cl (stereo not drawn) [Amlodipine] | 82.2 | 63.1
COC(=O)C1=C(C)NC(C)=C(C(=O)OC)C1c1ccccc1[N+](=O)[O-] [Nifedipine] | 91.8 | 80.7
CN(C)CC/C=C1/c2ccccc2COc2ccc(CC(=O)O)cc21 [Olopatadine hydrochloride] | 77.9 | 86.5
CCSc1ccc2c(c1)N(CCCN1CCN(C)CC1)c1ccccc1S2 [Thiethylperazine dimalate] | 83.3 | 32.4 (active)
CC(C)c1ccc2oc3nc(N)c(C(=O)O)cc3c(=O)c2c1 [Amlexanox] | 80 | 81.5
C#C[C@]1(O)CC[C@H]2[C@@H]3CCC4=C(CCC(=O)C4)[C@H]3CC[C@@]21C [Norethynodrel] | 83.2 | 68.7
C=CC(N)CCC(=O)O (stereo not given) [Vigabatrin] | 84.9 | 90.6
NCCc1cc[nH]n1 [Betazole hydrochloride] | 94.2 | 94.2
CC1(C)O[C@@H]2C[C@H]3[C@@H]4C[C@H](F)C5=CC(=O)C=C[C@]5(C)[C@H]4[C@@H](O)C[C@]3(C)[C@]2(C(=O)CO)O1 [Flunisolide] | 87.5 | 88.9
CN1CCN2c3ncccc3Cc3ccccc3C2C1 (stereo not given) [Mirtazapine] | 79.6 | 77.4

Compound | gametocyte viability (concentration: 1 µM) | gametocyte viability (concentration: 10 µM)
OC(Cn1cncn1)(Cn1cncn1)c1ccc(F)cc1F [Fluconazole] | 83.4 | 86.9
CCCc1nn(C)c2c(=O)[nH]c(-c3cc(S(=O)(=O)N4CCN(C)CC4)ccc3OCC)nc12 [Sildenafil] | 90.3 | 70.6
CC[N+](CC)(CC)CCC(O)(c1ccccc1)C1CCCCC1 (stereo not drawn) [Tridihexethyl chloride] | 95.7 | 100
CC(C)(C#N)c1cc(Cn2cncn2)cc(C(C)(C)C#N)c1 [Anastrozole] | 77.6 | 45.8 (active)
Cc1cccc(Nc2ccccc2C(=O)O)c1C [Mefenamic acid] | 94 | 94.6
CCCc1cc(C(N)=S)ccn1 [Prothionamide] | 93.7 | 95.2
N=C(N=C(N)N)N1CCOCC1 [Moroxidine hydrochloride] | 83.9 | 87.9
COC1=C(OC)C(=O)C(CCCCCCCCCCO)=C(C)C1=O [Idebenone] | 88 | 86.8
CSc1ccc2c(c1)C(N1CCN(C)CC1)Cc1ccccc1S2 (stereo not given) [Methiothepin maleate] | 86.1 | 75.3
N=C(N)NCc1cccc(I)c1 [Iobenguane sulfate] | 99.3 | 100
CC(C)(Sc1cc(C(C)(C)C)c(O)c(C(C)(C)C)c1)Sc1cc(C(C)(C)C)c(O)c(C(C)(C)C)c1 [Probucol] | 84.2 | 85.2
Clc1ccc2nsnc2c1NC1=NCCN1 [Tizanidine HCl] | 93.4 | 98.4
C[C@H]1O[C@H](O[C@H]2[C@H](O)[C@@H](O)[C@@H](O[C@@H]([C@H](O)[C@@H](O)C=O)[C@H](O)CO)O[C@@H]2CO)[C@H](O)[C@@H](O)[C@@H]1N[C@H]1C=C(CO)[C@@H](O)[C@H](O)[C@H]1O [Acarbose] | 80.6 | 83.5
COc1ccc(CCN(C)CCCC(C#N)(c2ccc(OC)c(OC)c2)C(C)C)cc1OC (stereo not given) [Verapamil hydrochloride] | 91.8 | 99.3
Cc1cccc(C)c1NC(=O)C(C)N (stereo not given) [Tocainide hydrochloride] | 91.8 | 90.2
C[C@]12CCC(=O)C=C1C=C[C@@H]1[C@@H]2CC[C@@]2(C)[C@H]1CC[C@@]21CCC(=O)O1 [Canrenone] | 80 | 83.7
COc1ccc(/C=C/C(=O)Nc2ccccc2C(=O)O)cc1OC [Tranilast] | 68.5 | 40.9 (active)
CN(C)CCN(Cc1ccc(Cl)cc1)c1ccccn1 [Chloropyramine hydrochloride] | 87.4 | 90.3
CC(=O)O[C@H]1C[C@@H]2CC[C@@H]3[C@H](CC[C@@]4(C)[C@H]3C[C@H]([N+]3(C)CCCCC3)[C@@H]4OC(C)=O)[C@@]2(C)C[C@@H]1N1CCCCC1 [Vecuronium bromide] | 85.2 | 93.1
CC(=O)Oc1cc(C(F)(F)F)ccc1C(=O)O [Triflusal] | 82.3 | 87.1
CCCNC(C)C(=O)Nc1c(C)csc1C(=O)OC (stereo not given) [Articaine hydrochloride] | 81.9 | 83
O=C(N/N=C/c1ccc([N+](=O)[O-])o1)c1ccc(O)cc1 [Nifuroxazide] | 95.9 | 30.6 (active)
